# Source: PubChem (Broad Institute)
# aSyn 5UTR act: Activators via SNCA 5'UTR binding, MLPCN | alpha-synuclein 5'UTR reporter, activators screen | 300,000 tested, 7.1% active | activity score, % (tested at 7.5 µM), hits read low; in the data active means activity score below about -60%
# * hit, by the source's call. Only a selection was taken, and hits are over-represented in it overall.
SMILES,aSyn 5UTR act
COc1ccc(C(=O)Nc2nc3c(s2)Cc2cc(OC)ccc2-3)cc1,-108.7*
CCCNc1ccc(C(=O)OCC)cc1[N+](=O)[O-],-82.9*
CCc1ccc(NC(=S)N2CCCCCCC2)cc1,-123.0*
CC1CCC/C(=C\Nc2ccc(O)cc2)C1=O (stereo unspecified),-115.6*
COc1ccc(C(=O)Nc2nnc(Cc3ccc(OC)c(OC)c3)s2)c(OC)c1,-82.4*
Cc1cc(C)nc(Nc2ccc(N3CCCC3)cc2)n1,-65.3*
CC(C)CC(=O)Nc1ccc2oc(-c3cccnc3)nc2c1,-120.1*
Cc1ccc(NC2c3ncccc3C(=O)N2c2ccccc2C)cc1C (stereo unspecified),-167.5*
O=C(CSc1ccc(-c2ccccn2)nn1)c1ccccc1,-97.1*
COc1ccc(CC(=O)c2ccc(O)cc2O)cc1,-85.0*
CC(C)(C)c1ccc(C(O)CCCN2CCC(C(O)(c3ccccc3)c3ccccc3)CC2)cc1 (stereo unspecified),111.1
CSc1ccc(C2c3[nH]c4ccccc4c3CCN2C(=O)c2ccnn2C)cc1 (stereo unspecified),-166.1*
Cc1cc(N/N=C/c2ccc([N+](=O)[O-])o2)nc2ccccc12,-133.2*
S=C(N=Nc1ccccc1)NNc1ccccc1,-132.2*
Cn1nnc2cc(NC(=O)Nc3cccc(Cl)c3)ccc21,-150.7*
C/C(CC(=O)NCc1ccccc1Cl)=N/NC(=O)c1ccccn1,-115.9*
C/C(=N\NC(=O)c1ccc(O)cc1)c1cccc(NC(=O)c2ccc(Cl)cc2)c1,-161.4*
COc1ccc(/C=C(\C#N)c2nc3ccc(C)cc3[nH]2)cc1Oc1ccc(C(F)(F)F)cc1[N+](=O)[O-],-84.6*
O=C(O)c1ccccc1C(=O)Nc1ccc(-c2csc(-c3ccccc3)n2)cc1,-64.3*
O=[N+]([O-])c1ccccc1Nc1nc(-c2cccnc2)cs1,-91.1*
CC(=O)c1cccc(NC(=O)C(=O)Nc2cccc3ccccc23)c1,-195.4*
O=C(CSc1nnc(NC(=O)c2ccccc2F)s1)NCc1ccc(F)cc1,-83.8*
Cc1cccc(NC(=O)CN2C(=O)N/C(=C\c3ccc(N4CCOCC4)cc3)C2=O)c1,-100.1*
Cc1cc(C)c2nc(N3CCCC(C(=O)NCCN4CCOCC4)C3)sc2c1 (stereo unspecified),-73.5*
CC#CC(=O)N1CCC(n2nccc2NC(=O)c2ccc3c(c2)OCO3)CC1,-83.0*
SMILES,aSyn 5UTR act
O=C(Nc1cccc2ccccc12)c1ccccc1,-141.6*
O=C(Nc1cccc(Cl)c1)c1csc(-c2ccccc2)n1,-121.0*
COc1ccc(C(=O)Nc2sc(C)c(-c3ccccc3)c2C#N)cc1OC,-91.8*
O=C(NCc1cccs1)c1csc2ccccc12,-61.7*
CC(=O)Cc1nsc(NC(=O)c2cccs2)n1,-66.8*
C=CCNC(=S)NC(=O)c1ccc(C)c(Br)c1,-105.7*
COc1cc(/C=N/NC(=Nc2ccc(C)cc2)c2nc3ccccc3s2)ccc1O,-148.5*
COc1ccccc1/C=C/C(=O)NC(=S)NC(C)C,-93.2*
CN(CC(=O)N1CCc2ccccc21)S(=O)(=O)c1cccs1,-129.8*
O=C(Nc1ccc(Cl)cc1)c1csc(-c2ccncc2)n1,-65.6*
O=C(Nc1ccccc1F)c1ccc([N+](=O)[O-])s1,-115.2*
C/C(=N\NC(=O)c1c(Cl)c(C)nn1C)c1cccc(NC(=O)COc2ccccc2)c1,-79.7*
CSc1ccc(N2C(=O)NC3(CCCCC3)C2=O)cc1,-111.1*
COc1ccc(-c2nnc(SCC(=O)c3ccc[nH]3)o2)cc1,-107.1*
Cc1c(Cl)cccc1NC(=O)c1cc(C2CC2)on1,-207.1*
COc1cc(CN2CCC(C(=O)NCCC(C)C)CC2)ccc1OCc1ccccc1,-173.0*
CCOC(=O)N1CCN(c2ncnc3c2cnn3-c2ccc(Cl)cc2)CC1,-85.7*
CCOc1ccc(C(=O)COC(=O)c2cc([N+](=O)[O-])ccc2N2CCOCC2)cc1,-115.5*
Nc1ccc2nc(-c3ccccc3)cnc2c1,-76.2*
Cc1cccc(C(=O)Nc2ccc(O)cc2)c1,-98.2*
COc1ccc(OCc2cc(C(=O)NCc3cccc(C)n3)no2)c(Cl)c1,-64.9*
CN(C)CCCN(C(=O)c1ccc(S(=O)(=O)N2CCc3ccccc32)cc1)c1nc2ccc(Cl)cc2s1,58.1
O=C(Nc1ccccc1)Nc1ccc2ccccc2c1,-141.1*
NC(=O)Nc1ccc2c(c1)OCCO2,-112.9*
O=C(CSc1ccc(F)cc1)Nc1ccc(N2CCOCC2)cc1,-74.1*
CCc1ccc(Nc2ncc3c(n2)CC(C)CC3=O)cc1 (stereo unspecified),-134.7*
Cn1nnnc1SCc1ccc(C(=O)Nc2ccc(Br)cc2)cc1,-185.7*
S=C(NCCc1ccccc1)NC1CCCCCC1,-114.2*
Cc1oc(-c2ccccc2)nc1C(=O)Nc1nccs1,-116.8*
